Counter-ions that a name gives are not always drawn. ± gives the standard deviation of the averaged measurements.
Experiments:
Assay in all cases: growth (OD600 after 10 h); higher = more growth (less inhibition)
[1] = test system: E. coli TESEC Alr+ wild-type control; settings: compound 0.1 mM; raw OD600 reference: median of DMSO wells 0.241, cell-free background 0.041
Protocol: (§1)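 TESEC Mtb Alr E. coli, or the Alr+ wild-type control, in 384-well plates with Prestwick library compounds at 0.1 mM and 1% DMSO, across arabinose induction levels of 1E3 to 1E7 nM. Growth is read as OD600 after 10 h at 37 °C in triplicate biological replicates.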

[2] = test system: E. coli TESEC Mtb Alr; settings: compound 0.1 mM
Protocol: as §1

[3] = test system: E. coli TESEC Mtb Asd; settings: compound 0.1 mM
Protocol: (§2)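 TESEC E. coli strains in which the native enzyme is deleted and replaced by arabinose-inducible Mtb Asd, DapB, CysH or TrpD, each grown in its selective medium. Strains were screened against the Prestwick library at 0.1 mM and 1% DMSO in 384-well format at low and high arabinose induction. Growth is read as OD600 after 10 h in triplicate.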

[4] = test system: E. coli TESEC Mtb DapB; settings: compound 0.1 mM
Protocol: as §2

[5] = test system: E. coli TESEC Alr+ wild-type control; settings: compound 0.1 mM; raw OD600 reference: median of DMSO wells 0.49, cell-free background 0.052
Protocol: (§3)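 TESEC Mtb Alr E. coli (ΔaraC ΔtolC ΔentC Δalr ΔdadX, arabinose-inducible Mtb Alr) or the Alr+ wild-type control strain, grown in defined M9-fructose medium without D-alanine in 96-well plates with Prestwick library compounds at 0.1 mM and 1% DMSO. Low Alr induction is 0.1 µM arabinose and high induction is 10 mM arabinose.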

[6] = test system: E. coli TESEC Mtb Alr; settings: compound 0.1 mM; remark: listed apart in the source
Protocol: as §3

[7] = arabinose 1000 nM, raw OD600 reference: median of DMSO wells 0.294, cell-free background 0.041
[8] = arabinose 10000 nM, raw OD600 reference: median of DMSO wells 0.264, cell-free background 0.041
[9] = arabinose 100000 nM, raw OD600 reference: median of DMSO wells 0.201, cell-free background 0.041
[10] = arabinose 1000000 nM, raw OD600 reference: median of DMSO wells 0.193, cell-free background 0.041
[11] = arabinose 10000000 nM, raw OD600 reference: median of DMSO wells 0.146, cell-free background 0.041
[12] = arabinose induction (level): High, raw OD600 reference: median of DMSO wells 0.331, cell-free background 0.041
[13] = arabinose induction (level): Low, raw OD600 reference: median of DMSO wells 0.417, cell-free background 0.041
[14] = arabinose induction (level): High, raw OD600 reference: median of DMSO wells […], cell-free background 0.041
[15] = arabinose induction (level): Low, raw OD600 reference: median of DMSO wells 0.227, cell-free background 0.041
[16] = arabinose 100 nM, raw OD600 reference: median of DMSO wells 0.413, cell-free background 0.052
[17] = arabinose 10000000 nM, raw OD600 reference: median of DMSO wells […], cell-free background 0.052

SMILES | growth [1] | growth [2, 7] | growth [2, 8] | growth [2, 9] | growth [2, 10] | growth [2, 11] | growth [3, 12] | growth [3, 13] | growth [4, 14] | growth [4, 15] | growth [5] | growth [6, 16] | growth [6, 17]
CCCc1cc(=O)[nH]c(=S)[nH]1 [Propylthiouracil] | 0.241 ± 0.0062 | 0.289 ± 0.025 | 0.263 ± 0.0094 | 0.219 ± 0.034 | 0.195 ± 0.0092 | 0.152 ± 0.0063 | 0.431 ± 0.04 | 0.45 ± 0.047 | 0.199 ± 0.0093 | 0.194 ± 0.019 | 0.55 ± 0.1 | 0.41 ± 0.015 | 0.345 ± 0.043
CNC1(C)C2CCC(C2)C1(C)C (configuration not stated) [Mecamylamine hydrochloride] | 0.242 ± 0.006 | 0.307 ± 0.0084 | 0.293 ± 0.0071 | 0.214 ± 0.034 | 0.185 ± 0.016 | 0.156 ± 0.0054 | 0.266 ± 0.078 | 0.304 ± 0.093 | 0.187 ± 0.018 | 0.238 ± 0.012 | 0.462 ± 0.03 | 0.433 ± 0.0029 | 0.312 ± 0.02
COc1cc(C(=O)NS(=O)(=O)c2ccccc2C)ccc1Cc1cn(C)c2ccc(NC(=O)OC3CCCC3)cc12 [Zafirlukast] | 0.125 ± 0.0034 | 0.0976 ± 0.0046 | 0.0651 ± 0.0044 | 0.164 ± 0.0027 | 0.128 ± 0.0091 | 0.168 ± 0.0084 | 0.193 ± 0.022 | 0.12 ± 0.047 | 0.179 ± 0.018 | 0.213 ± 0.033 | 0.189 ± 0.01 | 0.257 ± 0.018 | 0.215 ± 0.024
CN(C/C=C/C#CC(C)(C)C)Cc1cccc2ccccc12 [Terbinafine] | 0.214 ± 0.0072 | 0.272 ± 0.0085 | 0.226 ± 0.025 | 0.177 ± 0.0062 | 0.085 ± 0.0043 | 0.174 ± 0.0062 | 0.296 ± 0.046 | 0.41 ± 0.037 | 0.182 ± 0.047 | 0.218 ± 0.03 | 0.358 ± 0.013 | 0.145 ± 0.035 | 0.0574 ± 0.0026
CN(C)CCC=C1c2ccccc2COc2ccccc21 [Doxepin hydrochloride] | 0.199 ± 0.018 | 0.245 ± 0.0099 | 0.262 ± 0.011 | 0.178 ± 0.0063 | 0.134 ± 0.0022 | 0.144 ± 0.0036 | 0.186 ± 0.034 | 0.326 ± 0.032 | 0.169 ± 0.013 | 0.182 ± 0.013 | 0.472 ± 0.033 | 0.41 ± 0.0055 | 0.342 ± 0.046
CCS(=O)(=O)CCn1c([N+](=O)[O-])cnc1C [Tinidazole] | 0.237 ± 0.0086 | 0.286 ± 0.011 | 0.256 ± 0.0041 | 0.198 ± 0.0079 | 0.169 ± 0.0069 | 0.139 ± 0.005 | 0.345 ± 0.048 | 0.405 ± 0.013 | 0.204 ± 0.0081 | 0.212 ± 0.027 | 0.521 ± 0.092 | 0.402 ± 0.0095 | 0.315 ± 0.0068
CCN(Cc1ccncc1)C(=O)C(CO)c1ccccc1 (configuration not stated) [Tropicamide] | 0.24 ± 0.0069 | 0.308 ± 0.02 | 0.266 ± 0.0032 | 0.212 ± 0.027 | 0.174 ± 0.0051 | 0.158 ± 0.0048 | 0.289 ± 0.021 | 0.416 ± 0.022 | 0.19 ± 0.0057 | 0.249 ± 0.054 | 0.527 ± 0.08 | 0.413 ± 0.013 | 0.33 ± 0.0058
CCN(CC)CCNC(=O)c1cc(Br)c(N)cc1OC [Bromopride] | 0.243 ± 0.025 | 0.312 ± 0.011 | 0.256 ± 0.0069 | 0.196 ± 0.0058 | 0.181 ± 0.006 | 0.1557 ± 0.00098 | 0.467 ± 0.025 | 0.4797 ± 0.0047 | 0.196 ± 0.014 | 0.256 ± 0.033 | 0.428 ± 0.011 | 0.4074 ± 0.0017 | 0.316 ± 0.022
Cc1noc(NS(=O)(=O)c2ccc(N)cc2)c1C [Sulfisoxazole] | 0.248 ± 0.0068 | 0.274 ± 0.021 | 0.203 ± 0.0055 | 0.213 ± 0.042 | 0.12 ± 0.0019 | 0.149 ± 0.0027 | 0.308 ± 0.035 | 0.386 ± 0.073 | 0.19 ± 0.0067 | 0.205 ± 0.022 | 0.588 ± 0.015 | 0.424 ± 0.012 | 0.313 ± 0.019
OC[C@H]1O[C@@H](Oc2ccc(O)cc2)[C@H](O)[C@@H](O)[C@@H]1O [Arbutin] | 0.245 ± 0.012 | 0.325 ± 0.02 | 0.272 ± 0.011 | 0.193 ± 0.021 | 0.191 ± 0.0053 | 0.144 ± 0.0033 | 0.21 ± 0.011 | 0.362 ± 0.092 | 0.209 ± 0.003 | 0.246 ± 0.051 | 0.499 ± 0.077 | 0.403 ± 0.017 | 0.317 ± 0.013
CCc1cccc(CC)c1NC(=O)CN(CC(=O)O)CC(=O)O [Etifenin] | 0.2457 ± 0.00078 | 0.295 ± 0.011 | 0.276 ± 0.0042 | 0.231 ± 0.012 | 0.192 ± 0.011 | 0.146 ± 0.0052 | 0.29 ± 0.033 | 0.375 ± 0.09 | 0.179 ± 0.015 | 0.196 ± 0.003 | 0.603 ± 0.11 | 0.412 ± 0.012 | 0.338 ± 0.017
Nc1nc2c(ncn2COCCO)c(=O)[nH]1 [Acyclovir] | 0.255 ± 0.014 | 0.287 ± 0.021 | 0.2708 ± 0.0022 | 0.239 ± 0.019 | 0.196 ± 0.014 | 0.139 ± 0.0044 | 0.374 ± 0.016 | 0.416 ± 0.047 | 0.206 ± 0.005 | 0.26 ± 0.024 | 0.47 ± 0.04 | 0.413 ± 0.011 | 0.355 ± 0.029
O=C(c1ccc(OCCN2CCCCC2)cc1)c1c(-c2ccc(O)cc2)sc2cc(O)ccc12 [Raloxifene hydrochloride] | 0.0456 ± 0.0048 | 0.0454 ± 0.0038 | 0.0428 ± 0.0024 | 0.048 ± 0.0037 | 0.0438 ± 0.002 | 0.0448 ± 0.003 | 0.062 ± 0.0013 | 0.0566 ± 0.0034 | 0.0658 ± 0.014 | 0.0509 ± 0.0031 | 0.04917 ± 0.00038 | 0.41 ± 0.007 | 0.0554 ± 0.0018
CCCNC(C)C(=O)Nc1ccccc1C (configuration not stated) [Prilocaine hydrochloride] | 0.234 ± 0.0054 | 0.275 ± 0.011 | 0.264 ± 0.0046 | 0.1867 ± 0.0018 | 0.167 ± 0.0054 | 0.136 ± 0.0076 | 0.322 ± 0.093 | 0.408 ± 0.031 | 0.1776 ± 0.0016 | 0.209 ± 0.023 | 0.493 ± 0.068 | 0.427 ± 0.012 | 0.333 ± 0.008

Source: the supplement of paper PMC9262897, “Low-cost anti-mycobacterial drug discovery using engineered E. coli” (Nature Communications, 2022)
